# Screens as filed in PubChem BioAssay.
# Compounds with a hit are over-represented: about 9% of the library has one in this group of screens.
# ALOX12 inh: inhibitors of human 12S-lipoxygenase ALOX12 | purified 12hLO, xylenol orange hydroperoxide absorbance | Potency, µM (series often up to 108 µM), for inactives: top-dose activity change, negative = inhibition, usual class: inhibitors | 1.1% of 580,000 active; further: on the % scale 0 is the no-effect control and ±100 the full control effect
#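 Hydroperoxide product was detected by ferrous iron/xylenol orange as the 573 to 405 nm absorbance ratio. Arachidonic acid at 40 uM (final) was turned over for 30 min at room temperature by 150 nM human 12hLO, pH 7.0 Hepes buffer, after 15 min compound preincubation.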
# JMJD2A Tudor inh: inhibitors of human JMJD2A Tudor domain; O75164; AlphaScreen JMJD2A-Tudor / H3K4me3 peptide binding; Potency, µM (titrated, usually from 114 µM), for inactives: at the top dose activity change, negative = inhibition, hits mostly inhibitors; 4.4% of 390,000 active; further: on the % scale 0 is the no-effect control and ±100 the full control effect; nearly all actives have a fitted effect of over 50% in size
# G9a inh: blocks human histone lysine methyltransferase G9a; Q96KQ7; Potency, µM (titrated, usually from 102 µM), without a hit: top-dose activity, negative = inhibition, hits mostly inhibitors; AID 504332; 8.8% of 350,000 active; G9a H3K9 monomethylation, AlphaScreen, 2 h; further: on the % scale 0 is the no-effect control and ±100 the full control effect; nearly all actives have a fitted effect of over 75% in size
#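 Signal arises when biotinylated H3K9 peptide, once monomethylated, bridges streptavidin donor and antibody-captured acceptor beads. Enzyme at 20 nM was preincubated 15 min with test compounds; peptide 500 nM and SAM 20 uM then reacted for 2 h.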
# PLK1 PBD inh: inhibitors of human PLK1 polo-box domain binding | Potency, µM, for the others: max response, negative = inhibition, most hits filed as inhibitors | AID 720504 | Plk1 PBD binding of FITC phosphopeptide, fluorescence polarization | 2.8% of 360,000 active; further: series mostly up to about 57 µM; on the % scale 0 is the no-effect control and ±100 the full control effect; nearly all actives have a fitted effect of over 65% in size
# Target sequence (P53350 whole entry, looked up, the tested form may be a part): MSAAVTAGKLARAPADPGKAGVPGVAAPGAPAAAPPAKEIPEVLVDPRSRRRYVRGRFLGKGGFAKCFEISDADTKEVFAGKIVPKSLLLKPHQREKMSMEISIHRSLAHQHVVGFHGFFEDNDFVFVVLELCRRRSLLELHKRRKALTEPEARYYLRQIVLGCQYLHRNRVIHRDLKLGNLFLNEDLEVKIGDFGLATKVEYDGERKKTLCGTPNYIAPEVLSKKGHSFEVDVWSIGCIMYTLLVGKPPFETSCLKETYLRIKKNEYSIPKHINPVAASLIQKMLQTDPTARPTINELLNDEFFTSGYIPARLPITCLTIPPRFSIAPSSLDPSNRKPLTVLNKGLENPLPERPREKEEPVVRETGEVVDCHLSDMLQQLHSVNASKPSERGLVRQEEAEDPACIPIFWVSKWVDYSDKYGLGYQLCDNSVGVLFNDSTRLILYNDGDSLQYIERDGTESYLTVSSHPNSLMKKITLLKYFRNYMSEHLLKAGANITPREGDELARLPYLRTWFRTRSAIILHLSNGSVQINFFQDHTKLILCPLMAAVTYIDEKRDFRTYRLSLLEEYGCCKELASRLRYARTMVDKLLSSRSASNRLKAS
# BAZ2B inh: inhibitors of human BAZ2B bromodomain. Q9UIF8. AlphaScreen BAZ2B-H3K14Ac peptide displacement. Potency, µM (top dose mostly 114 µM), for inactives: at the top dose activity change, negative = inhibition, actives largely listed as inhibitors. 4.4% of 360,000 active; further: on the % scale 0 is the no-effect control and ±100 the full control effect; nearly all actives have a fitted effect of over 60% in size
#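 AlphaScreen displacement: compounds (up to 110uM) incubated 30 min at room temperature with a preformed 50 nM BAZ2B/50 nM biotinylated H3K14Ac peptide complex in PBS pH 7.4 with Tween-20. Donor and acceptor beads at 10 ug/mL final added, 20 min light-protected before reading.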
# HP1b binding inh: blocks HP1-beta chromodomain binding to methylated histone tails | 0.56% of 390,000 active | P83916 | AlphaScreen HP1-beta / biotin-H3K9me3 peptide binding | Potency, µM (series often up to 114 µM), inactives show at the top dose activity change, negative = inhibition, usual class: inhibitors; further: nearly all actives have a fitted effect of over 70% in size
# Target sequence (P83916 whole entry, looked up): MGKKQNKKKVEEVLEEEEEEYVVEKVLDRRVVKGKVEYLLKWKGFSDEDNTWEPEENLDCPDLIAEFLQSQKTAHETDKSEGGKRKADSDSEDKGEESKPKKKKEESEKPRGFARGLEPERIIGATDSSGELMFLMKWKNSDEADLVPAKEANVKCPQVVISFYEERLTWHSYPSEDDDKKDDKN
#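 HP1-beta protein (50 nM final) preincubated 30 min at room temperature with biotinylated H3(1-18)K9me3 peptide (50 nM) in PBS pH 7.4, 0.01% Tween-20, then compound added for 30 min. AlphaScreen streptavidin donor/nickel chelate acceptor beads (10 ug/mL final), 30 min dark, luminescence read.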
# Starred values were filed as active, the others as inactive; ? = inconclusive; . = no result shown; [ ] = dose if it differs, or a comment. The call rests on the fitted dose curve; in most records, active means well fitted curve in the direction sought with a large enough effect; inconclusive means small, poorly fitted or top-dose-only effect, or another doubt; inactive means no such curve, though single readings can be large; an effect the other way counts as inactive or inconclusive. Potency means the concentration at half of the fitted maximal effect.
SMILES,ALOX12 inh,JMJD2A Tudor inh,G9a inh,PLK1 PBD inh,BAZ2B inh,HP1b binding inh
CCc1ccc(OCC(=O)NC2CCCCC2)c(Br)c1,-2.9%,94.8%,?,-13.4%,-16.6%,108.1%
Cc1cc(O)cc(=O)n1-c1ccc(OC(F)F)cc1,-3.5%,.,.,.,.,.
COc1ccc(OC)c(CCNC(=O)c2nc(-c3ccc(Cl)cc3)n3c2CCCCC3)c1,?,28.2µM*,14.1µM*,.,15.8µM*,-20.8%
O=C(O)c1ccc(NS(=O)(=O)c2ccc3c(c2)C(=O)c2ccccc2C3=O)cc1,-14.8%,-19.6%,44.7µM*,-20.8%,-35.3%,23.9%
O=C1CCN(C(=O)[C@@H]2CCCN2S(=O)(=O)c2cccs2)CCCCCCN1,30.5%,.,.,.,.,.
O=C(CN(Cc1cccs1)C(=O)CSc1nnc(COc2ccccc2)o1)NC1CCCC1,4.8%,-12.5%,-2.1%[59 µM],-0.7%,-8.2%,32.3%
Cc1sc(N/N=C/c2cc([N+](=O)[O-])ccc2O)nc1-c1ccccc1,5.7%,22.4µM*,4.8%,15µM*,-7.9%,15.9%
CCc1nc2c(cnn2-c2ccc(C)cc2)c(=O)n1Cc1ccccc1,-18.4%,11.0%,18.6%[59 µM],.,.,48.5%
NCc1ccccc1-c1ccc(CN2CCCC2)cc1,-2.9%,.,.,.,.,.
Cc1ccc(C)c(N(C(=O)CCC(=O)Nc2cc(C)on2)C(C(=O)NC2CCCC2)c2ccco2)c1 (stereo not given),66.2%,-16.8%[11.4 µM],8.9%[59 µM],3.77µM*,4.4%,-8.3%
COCCCNCCOCCOc1ccc(C)cc1Br,?,50.1µM*,?,-14.2%,?,19.0%
COc1ccc(C2C3=C(CC(C)(C)CC3=O)N(CC(=O)O)C3=C2C(=O)CC(C)(C)C3)cc1OC,0.0%,8.6%,70.8µM*,1.5%,-19.4%,49.1%
CC(C)(C)OC(=O)C[C@@H]1C/C=C\C[C@@H](CC(=O)NCCO)C(=O)N2CCC[C@H]2COC1=O,-3.7%,-19.7%,.,3.2%,.,25.7%
CCN(C(=S)Nc1cc(S(=O)(=O)N2CCOCC2)ccc1Cl)c1cccc2ccccc12,3.2%,-25.3%,1.78µM*,-11.9%,?,-23.7%
CN(CC1CCOCC1)C(=O)CC1C(=O)NCCN1Cc1ccc(Cl)c(F)c1 (stereo not given),?,-15.7%,50.1µM*,-12.2%,-1.9%,25.3%
COc1cccc2cc3c(=O)n(-c4ccccc4)nc-3oc12,36.0%,44.7µM*,?,29.9µM*,?,-8.7%
CSc1nsc(NC(=O)OCc2ccc(Cl)cc2)n1,8.7%,-2.3%,.,-2.5%,7.6%,60.6%
O=C(COc1ccccc1)Nc1nnc(-c2ccc(Cl)s2)o1,-0.1%,89.1µM*,13.6%,-10.8%,?,46.4%
CN(CC1CCOCC1)C(=O)CC1C(=O)NCCN1Cc1cccc(Oc2ccccc2)c1 (stereo not given),3.1%,-18.6%,35.5µM*,-16.3%,-20.6%,38.5%
Cc1cc(NS(=O)(=O)c2ccc(NC(=O)CSc3nnc(-c4ccco4)n3Cc3ccco3)cc2)nc(C)n1,6.1%,-24.1%,-9.6%[59 µM],3.6%,2.6%,3.6%
Cc1ccccc1N1CCN(C(=O)c2ccccc2NC(=O)c2ccccc2C(=O)O)CC1,-4.1%,-21.8%[11.4 µM],-25.9%,29.9µM*,-18.6%,?
Cc1ccc(NC(=O)C2CCCCC2)cc1Cl,16.7%,.,.,.,.,.
Fc1ccc(OCCCCN2CCOCC2)cc1,-6.2%,-4.5%,-5.5%[59 µM],2.3%,-11.3%,23.4%
COc1cccc(-c2nc3c(c(SCC(=O)N4CCOCC4)n2)Cc2c(CO)cnc(C)c2O3)c1,.,?,14.1µM*,?,?,18.7%
COc1cccc(OCCCn2ccnc2)c1,?,-23.9%,.,-4.3%,-2.5%,29.1%
SMILES,ALOX12 inh,JMJD2A Tudor inh,G9a inh,PLK1 PBD inh,BAZ2B inh,HP1b binding inh
COc1ccc(/C=N\NC(=O)c2cc(O)c(O)c(O)c2)cc1CN1CCN(c2ccc(F)cc2)CC1,?,56.2µM*,7.08µM*,?,35.5µM*,?
Cc1ccccc1CC(=O)N(Cc1ccco1)C1CC1,-1.1%,.,.,.,.,.
COc1cccc(/C=C(\C#N)c2nc3ccccc3[nH]2)c1OC,-47.9%,.,.,.,.,.
O=C(c1ccco1)N1CCN(S(=O)(=O)c2ccccc2[N+](=O)[O-])CC1,-7.6%,-9.8%[11.4 µM],-21.8%,29.9µM*,-19.8%,-8.8%
COc1cccc(C(=O)Nc2nc(C)cs2)c1,?,10.7%,0.5%[59 µM],-1.9%,-19.7%,44.8%
Cc1ccc(C2=NS(=O)(=O)N(C)C(C(=O)NCc3cccs3)=C2)cc1,26.6%,-28.9%,7.5%,2.7%,-38.2%,3.8%
CCC(=O)N1CCc2cc(Br)cc(S(=O)(=O)NCc3ccco3)c21,.,-14.9%,44.7µM*,-13.9%,-5.4%,16.5%
COc1ccc(/C=N/c2nc3ccccc3n2CCN2CCCCC2)cc1OC,11.8%,-24.5%,-40.4%[59 µM],-9.6%,-0.3%,14.4%
COc1cccc(/C=N/Nc2ncnc3scc(-c4ccccc4)c23)c1OC,3.3%,?,50.1µM*,-0.5%,-27.0%,27.2%
COc1ccc(/C=N/n2cnn(Cc3ccccc3Cl)c2=S)cc1OC,-18.7%,-26.4%,39.8µM*,23.8µM*,-27.7%,?
NC(=S)N/N=C/c1ccc(-c2ccc(SC(F)F)cc2)o1,?,-24.8%,.,-5.0%,-8.2%,14.1%
CC(C)=CC(=O)Nc1nnc(C(C)C)s1,-12.0%,-10.2%,6.8%,-4.0%,-4.8%[57.1 µM],14.6%
CC(c1ccccc1)n1cc2c(c1-c1ccccc1Br)c(=O)n(C)c(=O)n2C (stereo not given),?,?,-44.2%[59 µM],.,?,-9.0%
CSc1cccc(NC(=O)C2CCCN(C(=O)c3cnn(-c4ccc(F)cc4)c3-n3cccc3)C2)c1 (stereo not given),-29.7%,-26.3%,-35.5%[59 µM],.,-13.6%,-20.0%
O=C(NC(=O)c1csnn1)Nc1ccccc1Cl,?,-16.0%,89.1µM*,-6.9%,-20.5%,26.8%
Cc1ccc2nc(-c3ccc(NC(=O)COC(=O)c4ccc(=O)[nH]c4)cc3)sc2c1,7.9%,44.7µM*,-15.5%[59 µM],0.0%,-0.7%,-17.1%
COc1ccc(NC(=O)c2ccc(NC(=O)c3cccs3)cc2)cc1,-7.5%,-8.8%,.,-5.9%,-0.1%,-4.5%
O=C(C1CC1)N1CCc2cc(S(=O)(=O)N3CCCc4ccccc43)ccc21,-21.9%,-13.3%,30.3%[0.501 µM],-14.3%,2.2%,59.9%
O=C(NN1CCOCC1)c1ccn(COc2c(Cl)cccc2Cl)n1,3.0%,.,.,.,.,.
CC(=O)c1ccc(NS(=O)(=O)Cc2ccccc2)cc1,5.7%,-17.8%,9.6%[59 µM],-0.9%,1.2%,60.1%
Cc1sc2nc(CSc3nnc(Cc4cccs4)n3C3CCCCC3)[nH]c(=O)c2c1C,6.4%,-20.9%,44.7µM*,2.1%,11.6%,36.6%
O=c1c2cccnc2n(-c2ccccc2)n1Cc1ccc(Cl)cc1,-3.4%,61.9%,416.1%,26.7µM*,408.5%,240.0%
